Records with an inconclusive call do not appear. Where a call stands in place of a potency, no number is given. Unmarked numbers belong to inactive results. Active and inactive are the calls of the source. The call rests on the fitted dose curve.
What follows are molecules tested against Thyrotropin receptor (Homo sapiens) (UniProt P16473) (assay: qHTS assay to identify small molecule antagonists of the thyroid stimulating hormone receptor (TSHR) signaling pathway (AID 1259385; further: nearly all actives have a fitted effect of over 20% in size)). Settings: TSHR-HEK293 cAMP HTRF, TSH-stimulated antagonist mode; series mostly up to 92.4 µM.
Chain of Thyrotropin receptor (Homo sapiens) (P16473 whole entry, looked up): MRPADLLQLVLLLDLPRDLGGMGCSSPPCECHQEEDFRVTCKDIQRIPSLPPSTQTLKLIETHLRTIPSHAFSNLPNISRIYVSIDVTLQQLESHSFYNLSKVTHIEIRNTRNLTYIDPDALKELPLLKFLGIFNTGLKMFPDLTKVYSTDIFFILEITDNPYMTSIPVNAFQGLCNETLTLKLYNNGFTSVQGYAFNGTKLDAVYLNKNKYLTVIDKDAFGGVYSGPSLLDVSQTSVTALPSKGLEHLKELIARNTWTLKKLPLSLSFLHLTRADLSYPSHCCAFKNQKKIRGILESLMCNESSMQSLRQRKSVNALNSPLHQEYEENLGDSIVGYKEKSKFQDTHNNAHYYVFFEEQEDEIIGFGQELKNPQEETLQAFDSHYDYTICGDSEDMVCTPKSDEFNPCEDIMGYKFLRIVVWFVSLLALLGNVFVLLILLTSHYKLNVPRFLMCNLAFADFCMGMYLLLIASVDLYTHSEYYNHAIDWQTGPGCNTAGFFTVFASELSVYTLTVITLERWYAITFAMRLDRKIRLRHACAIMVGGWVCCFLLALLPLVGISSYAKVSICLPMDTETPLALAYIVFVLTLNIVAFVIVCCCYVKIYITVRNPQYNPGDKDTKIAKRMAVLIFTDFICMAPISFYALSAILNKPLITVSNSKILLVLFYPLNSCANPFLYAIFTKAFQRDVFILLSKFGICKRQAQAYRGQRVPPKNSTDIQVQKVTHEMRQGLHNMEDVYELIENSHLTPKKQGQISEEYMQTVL
Procedure, shortened: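 TSHR-HEK293 cells (800/well) plated 18 h, then compounds with Ro20-1724 and TSH at 1.5 ng/mL final, 30 min at room temperature. cAMP quantified by HTRF (cAMP-d2/anti-cAMP-cryptate, 1 h); 15 concentrations in triplicate.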

SMILES	Potency	activity change, negative = inhibition
Fc1cc(Br)ccc1CBr	inactive	–
CC(Cl)(Cl)[N+](=O)[O-]	inactive	–
COC(=O)C(c1ccccc1)C1CCCCN1 (stereo not given)	inactive	–
c1cc2c(c(N3CCNCC3)c1)OCCO2	inactive	–
CNC(=O)N(C)c1nc2ccccc2s1	inactive	–
CC1COC2(c3ccccc3Cl)c3cc(Cl)ccc3NC(=O)CN12 (stereo not given)	inactive	–
O=C1OC(CCN2CCCCC2)OC1(c1ccccc1)c1ccccc1 (stereo not given)	inactive	–
c1ccc(N2CCNCC2)cc1	inactive	–
COc1ncc(F)c2nc(S(=O)(=O)Nc3c(F)cccc3F)nn12	inactive	–
CNC(=O)Oc1c(C(C)(C)C)cc(C)cc1C(C)(C)C	inactive	–
Clc1ccccc1N1CCNCC1	inactive	–
O=C(O)c1ccc2[nH]cc(CCCCN3CC=C(c4ccccc4)CC3)c2c1	inactive	–
CCN(CC)C(C)C(=O)c1ccccc1 (stereo not given)	inactive	–
CCOP(=S)(OCC)Oc1ncn(-c2ccccc2)n1	inactive	–
COc1ccc2c(c1OC)CN1CCc3cc4c(cc3C1C2)OCO4 (stereo not given)	inactive	–
CCC(C)(C)c1cc(-n2nc3ccccc3n2)c(O)c(C(C)(C)CC)c1	inactive	–
CC(Oc1ccc(Oc2ncc(C(F)(F)F)cc2Cl)cc1)C(=O)O (stereo not given)	inactive	–
C#C[C@]1(O)C=C[C@H]2[C@@H]3CCC4=CC(=O)CC[C@@H]4[C@H]3CC[C@@]21CC	inactive	–
O=C(Nc1ccccc1)c1ccccc1I	inactive	–
COP(N)(=S)Oc1ccccc1C(=O)OC(C)C (stereo not given)	inactive	–
O=CNC(N1CCN(C(NC=O)C(Cl)(Cl)Cl)CC1)C(Cl)(Cl)Cl (stereo not given)	inactive	–
CC1=C(C(=O)O)N2C(=O)[C@@H](N)[C@H]2SC1	–	2.26% [at 19 µM]
Cc1cnc[nH]1	inactive	–
C#CCN1C(=O)COc2cc(F)c(N3C(=O)C4=C(CCCC4)C3=O)cc21	inactive	–
CCOP(=O)(OCC)OP(=O)(OCC)OCC	inactive	–
CCCCOC(=O)c1ccccc1C(=O)O	inactive	–
CC(C)CC#N	inactive	–
CCOC(=O)C1(c2ccccc2)CCN(CCc2ccc(N)cc2)CC1	inactive	–
CCC(=O)c1ccccc1	inactive	–
C[C@]12CC[C@H]3[C@@H](CCC4=CC(=O)CC[C@@]43C)[C@@H]1CC[C@@H]2C(=O)O	inactive	–
